The values below come from PubChem BioAssay (NCI).

What all share (experiment): NCI-60 one-dose screen, 48 h (100 = growth as untreated, 0 = no growth, -100 = all killed)
Details in all cases: 10 µM

The subject of assay [1] is DU-145 prostate.
Assay [2] has as its system K-562 leukemia.
For assay [3], the system named is MALME-3M melanoma.
Assay [4] has as its system MDA-MB-231 breast.
Assay [5] concerns RXF 393 renal.
The subject of assay [6] is SF-268 CNS.
Assay [7] relates to SF-295 CNS.
In assay [8] the test system is SF-539 CNS.
In assay [9] the test system is UACC-257 melanoma.
For assay [10], the system named is M14 melanoma.
The subject of assay [11] is HCT-15 colon.
The subject of assay [12] is HT29 colon.
The subject of assay [13] is SNB-75 CNS.
Assay [14] has as its system SNB-19 CNS.
For assay [15], the system named is U251 CNS.
Assay [16] deals with SK-MEL-5 melanoma.
Assay [17] has as its system UACC-62 melanoma.
Assay [18] deals with LOX IMVI melanoma.
Assay [19] relates to SK-MEL-28 melanoma.
For assay [20], the system named is PC-3 prostate.

About 83,000 compounds went through this panel and 20% of them were active in at least one assay; those are over-represented in the sample as a whole.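 Assay: single dose, 48 h. Readout: percent growth (0 = no net growth; negative = cell death). Active: <10.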 Values without a mark were called inactive. Active and inactive are the calls of the source.

For the compound `CC(=O)N(O)c1ccc(/C=C/c2ccccc2)cc1`, the growth is 3.54% (active) in [1]; 73.3% in assay [2]; 94% in assay [3]; 48.7% in assay [4]; -11% (active) in assay [5]; 12.4% in assay [6]. Moreover, the growth in assay [7] was -26.7% (active); in assay [8] it was 33.6%; in assay [9], -6.82% (active); in assay [10] it was 46.2%; in assay [11], 62.7%; in [12] it was 47%. For the same compound, the growth in [13] is 16%; in assay [14] it was 32.3%; in [15], 14.1%; in assay [16] it was 73.7%; in assay [17], 32.2%; in assay [18], 25.9%. Moreover, the growth in [19] was 75.4%.
For `CC(C)c1[nH]nc2c(NCc3ccc(-c4ccccn4)cc3)nc(SCCN(C)C)nc12`, the growth in [1] is 11.4%; in assay [2] it was 5.19% (active); in [3], -52.2% (active); in assay [4], 1.25% (active); in assay [5], -69.1% (active); in [6] it was 6.37% (active). Moreover, the growth in assay [7] is 2.15% (active); in assay [8] it was -43.5% (active); in [9], -4.44% (active); in assay [10] it was -32.9% (active); in assay [11], 6.46% (active); in assay [12], -15.7% (active). Also, the growth in assay [13] is -55.9% (active); in [14], 13.7%; in [15] it was 7.48% (active); in assay [20], 2.89% (active); in assay [16], 1.36% (active); in assay [17] it was -37.2% (active). Moreover, the growth in assay [18] was -7.56% (active); in assay [19], 5.17% (active).
Consider `O=S(=O)(NC1c2ccccc2Oc2ccccc21)c1cc(Cl)ccc1Cl`, for which the growth in [1] was 113%; in [2], 89.8%; in assay [3], 102%; in assay [4] it was 97.4%; in assay [5] it was 93.1%; in [6] it was 99.1%. Also, the growth in assay [7] is 101%; in assay [8], 98.2%; in assay [9], 102%; in assay [10] it was 98.9%; in [11], 93.7%; in [12], 91.4%. The growth in assay [13] is 90.2%; in [14], 97.2%; in assay [15], 95.7%; in assay [20], 88.9%; in assay [16], 94.6%; in [17] it was 93.2%. The values for the growth in assay [18] and in assay [19] were 96.1% and 110%, respectively.
For `O=C1/C(=C/c2ccc(O)cc2)CSc2ccc(Cl)cc21`, the growth in [1] is 102%; in assay [2], 64%; in [3], 111%; in assay [4], 77.5%; in assay [5] it was 91.1%; in [6], 93%. Also, the growth in [7] was 91.6%; in assay [8], 85.5%; in assay [9], 100%; in assay [10], 88.8%; in assay [11] it was 53.9%; in [12], 69.3%. For the same compound, the growth is 93.8% in assay [13]; 88.4% in [14]; 74.8% in assay [15]; 80.9% in assay [16]; 71.8% in assay [17]; 49.3% in [18]. The growth in assay [19] is 107%.
With `COC(=O)c1c(C)nc(Nc2nc3ccccc3s2)nc1-c1ccc(Cl)cc1Cl`, the growth was 113% in [1]; 91.2% in [2]; 97.1% in assay [3]; 99.1% in assay [4]; 107% in assay [5]; 101% in assay [6]. In addition, the growth is 93.3% in assay [7]; 103% in assay [8]; 111% in assay [9]; 101% in [10]; 92.2% in [11]; 114% in [12]. Moreover, the growth in assay [13] is 87.2%; in assay [14], 92.3%; in assay [15] it was 111%; in [20], 91.3%; in assay [16] it was 105%; in [17], 96.1%. Also, the growth in [18] is 101%; in [19] it was 109%.
Turning to `CCn1nc(-c2ccccn2)c2cccnc2c1=S`, the growth is 97% in assay [1]; 35.7% in assay [2]; 68.4% in assay [3]; 53.3% in [4]; 110% in assay [5]; 94.8% in assay [6]. In addition, the growth in assay [7] is 78.1%; in assay [8], 89.1%; in assay [9], 35.8%; in [10], 65%; in assay [11] it was 67.2%; in assay [12], 51.9%. Also, the growth in assay [13] is 95.4%; in assay [14], 93.9%; in assay [15], 74.5%; in assay [20], 38.4%; in assay [16], 59.3%; in assay [17], 81.2%. For the same compound, the figures for the growth in [18] and in [19] were 87.5% and 89.4%, respectively.
Turning to `COc1ccc(C2CC(c3ccc(-c4ccccc4)cc3)=NN2c2ccc(S(N)(=O)=O)cc2)cc1` (stereo unspecified), the growth is 83.2% in assay [1]; 52.7% in [2]; 95.8% in assay [3]; 69.6% in assay [4]; 73.3% in assay [5]; 68% in assay [6]. The growth in [7] is 86.5%; in assay [8] it was 98.7%; in assay [9] it was 82.7%; in [10], 89.6%; in [11], 45.6%; in assay [12] it was 48.6%. Besides, the growth in assay [13] is 81.7%; in assay [15], 66.8%; in [20], 19.7%; in assay [16], 85.5%; in assay [17] it was 71.1%; in assay [18] it was 50.3%. The growth in assay [19] was 85.4%.
As to `O=C1CC[C@@H](C(=O)N[C@H]2CSSC[C@@H](C(=O)NCCc3ccccc3)NC(=O)[C@H](Cc3ccccc3)NC(=O)[C@@H]3CCCN3C(=O)[C@@H]3CCCN3C2=O)N1`, the growth in [1] was 110%; in [2], 90.6%; in [3], 110%; in assay [4] it was 90.1%; in assay [5], 103%; in assay [6] it was 106%. Moreover, the growth in assay [7] was 98.8%; in assay [8] it was 94.2%; in [9] it was 99.1%; in [10] it was 97.8%; in assay [11], 102%; in assay [12], 102%. Further, the growth in [13] is 92.7%; in assay [15] it was 96.8%; in assay [20], 84.1%; in assay [16], 100%; in assay [17], 94.6%; in assay [18], 94.1%. In addition, in assay [19], the growth is 102%.
